Source: PubChem BioAssay (The Scripps Research Institute Molecular Screening Center)
The list is not random: actives were taken first. Their share in the collection is about 3%.
pPAFAH inh: pPAFAH (human) enzyme inhibition | Q13093 | recombinant pPAFAH, FP-rhodamine probe fluorescence polarization | inhibition, % at 3.39 µM | 330,000 compounds, 1.5% hits;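 active = inhibition above the mean inhibition across the screen plus 3 SD, cut at about 25% in these data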;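 also: inhibitors block binding of the rhodamine activity-based probe so polarization drops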
Fh CTSL1 inh: counter-screen for PFM18AAP inhibitors: inhibitors of F. hepatica cathepsin L1; recombinant F. hepatica cathepsin L1, Z-Leu-Arg-MCA fluorescence; inhibition, % at 5.96 µM; 300,000 compounds, 0.49% hits; AID 1906;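 active = inhibition above the mean of all tested compounds plus 3 SD, set per screening campaign, cut at about 17% in these data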
PAFAH1B2 FP inh: inhibitors of human PAFAH1B2 | P68402 | recombinant PAFAH1B2, FP-rhodamine activity probe, fluorescence polarization | inhibition, % at 3.39 µM | 340,000 compounds, 1.2% hits;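 active = inhibition above the mean of all tested compounds plus 3 SD, cut at about 24% in these data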
PAFAH1B3 FP inh: inhibitors of human PAFAH1B3. Q15102. recombinant PAFAH1B3, FP-rhodamine probe, fluorescence polarization. inhibition, % at 3.39 µM. 340,000 compounds, 0.28% hits. AID 492972;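 active = inhibition above the screen-wide average of all tested compounds plus 3 SD, cut at about 25% in these data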
PAFAH2 inh: inhibitors of human PAFAH2. recombinant PAFAH2, FP-rhodamine activity probe, fluorescence polarization. inhibition, % at 3.39 µM. 340,000 compounds, 0.99% hits. AID 492956;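 active = inhibition above the mean over all tested compounds plus 3 SD, cut at about 30% in these data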;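 also: inhibitors block probe labeling of enzyme so polarization drops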
PP5 primary: PP5 (human) phosphatase inhibition; 320,000 compounds, 0.18% hits; AID 1987; inhibition, % at 6.7 µM; purified PP5c, OMFP substrate fluorescence; P53041;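 active = inhibition above the campaign's mean inhibition across all tested compounds plus 3 SD, cut at about 9.5% in these data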
Target sequence (P53041 whole entry, looked up): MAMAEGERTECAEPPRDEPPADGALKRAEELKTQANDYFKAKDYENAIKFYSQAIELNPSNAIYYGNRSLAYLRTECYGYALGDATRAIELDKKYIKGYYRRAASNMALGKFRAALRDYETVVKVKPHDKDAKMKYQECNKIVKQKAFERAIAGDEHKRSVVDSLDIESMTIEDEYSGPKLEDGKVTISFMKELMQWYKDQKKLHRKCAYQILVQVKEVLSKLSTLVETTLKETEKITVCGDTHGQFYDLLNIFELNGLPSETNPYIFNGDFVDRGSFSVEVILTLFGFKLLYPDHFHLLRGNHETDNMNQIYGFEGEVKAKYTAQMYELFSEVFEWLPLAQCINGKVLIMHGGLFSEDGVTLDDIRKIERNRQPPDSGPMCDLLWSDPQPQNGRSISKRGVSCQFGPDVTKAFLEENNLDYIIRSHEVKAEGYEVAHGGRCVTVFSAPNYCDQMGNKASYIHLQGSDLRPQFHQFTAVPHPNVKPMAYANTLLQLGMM
Hits are given with their value; - = inactive; . = no result shown; + = active, no number.

SMILES | pPAFAH inh | Fh CTSL1 inh | PAFAH1B2 FP inh | PAFAH1B3 FP inh | PAFAH2 inh | PP5 primary
O=C(COC(=O)c1ccc(F)c(S(=O)(=O)N2CCOCC2)c1)Nc1ccc2[nH]c(=O)[nH]c2c1 | - | . | - | - | - | -
Nc1c(/C=C2/C=CC(=O)C(O)=C2)c(=O)nc2sc(CC(=O)N3CCCC3)nn12 | - | - | - | - | - | -
O=C(CSc1n[nH]c(-c2ccncc2)n1)Nc1ccc(F)cc1 | - | - | - | - | - | -
CC1(C)CC(=O)C2=C(C1)OC1=C(C(=O)CC(C)(C)C1)C2c1ccc(O)c([N+](=O)[O-])c1 | - | 18 | - | - | - | -
O=C(Nc1ccc([N+](=O)[O-])cc1)N1CCCCCC1 | - | - | - | - | - | -
Cc1ccc(NS(=O)(=O)c2ccc(C(=O)NCC(c3ccco3)N3CCCCC3)cc2)cc1 (configuration not stated) | 29.5 | - | - | - | - | -
O=C(CNS(=O)(=O)c1ccc(Br)s1)N1CCN(c2ncccn2)CC1 | . | . | 25 | - | - | .
Cc1ccc(C(=O)N2CCNC(=O)C2CC(=O)Nc2ccccc2)cc1 (configuration not stated) | - | - | - | - | - | -
OC(c1ccccc1)(c1ccccc1)c1nccc2ccccc12 | . | . | - | - | - | .
Nc1ccc2cc3[nH]c4cc(N)ccc4c3nc2c1 | . | . | - | - | - | .
Cc1ccccc1-n1c(SCC(=O)Nc2c(C)cccc2C)nc(O)cc1=O | 31 | - | - | - | - | -
NC(=O)c1nsc(C(=O)N(CC(=O)NC2CCCC2)c2cccc(C(F)(F)F)c2)c1N | - | 20 | - | - | - | -
COc1cc(C2C(C#N)=C(N)Oc3c2ccc2ccccc32)ccc1OCC(=O)Nc1cccc(C)c1 (configuration not stated) | 33 | - | - | - | - | -
COc1ccc(/C=N/NC(=O)c2cccnc2)c2ccccc12 | - | - | 155 | 199 | + | -
O=C(Nc1ccc(C(=O)O)cc1)Nc1ccc(F)cc1F | - | - | - | - | - | -
CCC(C)NS(=O)(=O)c1ccc(OCC(=O)N2CCCC2)cc1 (configuration not stated) | 27 | - | - | - | - | -
O=C(Oc1ccc2ccc(=O)oc2c1)C1CCCCC1 | - | - | - | - | - | -
CCC(OC(=O)c1nsc(Cl)c1Cl)C(=O)NCCc1ccccc1 (configuration not stated) | 25 | - | - | - | - | -
NS(=O)(=O)c1ccc(CCNC(=O)c2ccc(C(=O)c3ccccc3)cc2)cc1 | - | - | - | - | - | -
O=C1c2ccccc2C(=O)N1C1C(=O)N2CCSC12C(=O)OCc1ccccc1 (configuration not stated) | . | . | - | - | - | .
O=C(c1cccc(S(=O)(=O)NCc2ccccc2)c1)N1CCN(Cc2ccccc2)CC1 | 27 | - | 68 | - | - | -
COc1ccccc1-n1c(=O)[nH]c2c(C(N)=O)nc(C3CCCCC3)nc21 | - | - | - | - | - | -
N#CC1=C(N)Oc2cc(N)ccc2C1c1ccc(F)cc1F (configuration not stated) | 27 | - | - | - | - | -
COCCN(C(=O)COC(=O)CCCOc1ccccc1)c1c(N)n(Cc2ccccc2)c(=O)[nH]c1=O | - | - | - | - | - | -
CCOc1ccc(S(=O)(=O)NCCc2ccccn2)cc1 | - | . | - | - | - | .
SMILES | pPAFAH inh | Fh CTSL1 inh | PAFAH1B2 FP inh | PAFAH1B3 FP inh | PAFAH2 inh | PP5 primary
CC1=Nc2ccccc2/C1=C/c1nc(-c2ccc(C)s2)oc1O | - | 25 | - | - | - | -
CCN1CCN(C(=O)c2nn(-c3ccc(OC)cc3)c(=O)c3c2c2ccccc2n3C)CC1 | - | - | - | - | - | -
COc1ccccc1CNC(=O)COC(=O)c1ccc(C(=O)c2ccccc2)cc1 | - | . | 46.9 | - | - | .
CCOc1ccc(C(CC(=O)O)NC(=O)Cc2ccc(Cl)cc2)cc1 (configuration not stated) | - | - | - | - | - | -
CN(C)c1cccc(/C=C(\C#N)c2ccccc2)c1 | 33.7 | - | - | - | - | -
CCOc1ccc(CCNS(=O)(=O)c2ccc3c(c2)N(C(C)=O)CCO3)cc1OCC | - | - | - | - | - | -
COc1ccc(-n2cc(-c3ccccc3)c3c(=O)[nH]cnc32)cc1 | - | - | - | - | - | -
CC1=CC(C)(C)N2C(=O)C(=Nc3ccc(O)cc3)c3cccc1c32 | - | 44 | - | - | - | -
NC(=NCCc1ccc(Cl)cc1)NS(=O)(=O)c1ccccc1 | - | - | 54 | - | - | -
CCCCn1c(N)c(N(CC(C)C)C(=O)C(C)SCc2nc3sc(C)c(C)c3c(=O)[nH]2)c(=O)[nH]c1=O (configuration not stated) | - | - | - | - | - | -
N/C(=N\OC(=O)c1ccc(Cl)cc1Cl)c1ccc(Cl)cc1 | - | - | 37 | - | - | -
COc1cccc(-n2c(CNc3ccc(F)cc3)nnc2SCC(N)=O)c1 | - | - | 26 | - | - | -
C=CCOC(=O)C1=C[C@@H](c2csc3ccccc23)C[C@@H](OCCCCO)O1 | - | - | - | - | - | -
Cc1ccc(S(=O)(=O)N[C@@H](C)C(=O)OCC(=O)N2c3ccccc3NC(=O)C2(C)C)cc1 | - | . | - | - | - | -
CC(C)=CCC/C(C)=C/CNC(=O)C[C@H]1C[C@H](C(=O)N2CCOCC2)[C@@]2(C)c3[nH]c4cc(CCC(=O)N(C)C)ccc4c3CCN2C1=O | 30 | . | - | - | - | .
CCOC(=O)C1CCCN(C(=O)COc2ccc(S(=O)(=O)N(CC)c3ccccc3)cc2)C1 (configuration not stated) | 34 | - | - | - | - | -
O=C(Oc1cc2oc(=O)cc(-c3ccccc3)c2cc1Cl)C1CCCCC1 | - | - | 47 | - | - | -
N=c1n(Cc2ccccc2)c2ccccc2n1CC(O)c1ccco1 (configuration not stated) | - | - | 38 | 28 | 46 | -
CCC1=C(c2ccc(OC)cc2)CCC(C(=O)O)C1C (configuration not stated) | . | . | - | - | - | .
COc1ccccc1CNC(=O)CCS(=O)(=O)c1ccc(Cl)cc1 | - | 29 | - | - | - | -
CCc1ccc(-c2cc(C(=O)Nn3cnnc3)c3ccccc3n2)cc1 | - | - | 72 | - | - | -
O=C(CN1C(=O)c2cccnc2Oc2ccc(Cl)cc21)NCCCc1ccccc1 | - | - | - | - | - | -
Cc1noc(/C=C/c2ccco2)c1S(=O)(=O)N1CCC(C(=O)N2CCc3ccccc3C2)CC1 | 30 | - | - | - | - | -
CC(C)C1NC(=S)N(C2CCCCC2)C1=O (configuration not stated) | - | - | - | - | - | -
CCCCCNS(=O)(=O)c1cc2c3c(c1)CCC(=O)N3CCC2 | - | - | - | - | - | -
Cc1nnc(SCC(=O)Nc2cc(S(=O)(=O)N3CCOCC3)ccc2C)s1 | . | . | - | - | - | .
COc1ccc(NC(=O)CSc2nc3c(c(=O)n2C)SCC3)cc1OC | - | - | - | - | - | -
CCOc1ccc(/C=C/c2nc(C#N)c(NCCCN(C)C)o2)cc1 | - | - | - | - | - | -
